The structures appear in SMILES notation. About 1,400 (3.5%) of roughly 40,000 compounds were called active.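 Rule for the calls: active = any of four per-well response measures lying three or more SD from its plate-wide compound average, in either direction; inactive = the rest, inconclusive results apart.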 Only a selection was taken, and actives are over-represented in it overall.

The target in the assay is Voltage-dependent calcium channel gamma-2 subunit (Mus musculus) + Glutamate receptor 2 (Rattus norvegicus) (UniProt O88602+P19491). Nature of the assay: AMPAR-TARP gamma-2 complex positive or negative modulation – cell-based, membrane potential dye, primary screen (AID 1259245). The conditions noted are these: HEK293 GluA2+stargazin, membrane potential dye (FDSS), glutamate EC50, at 30 µM, hits were called plate by plate, in both directions; compound max-min signal: compound-alone response (agonism); glutamate slope, % of max: measured here: glutamate response slope, % max.
Chain of Voltage-dependent calcium channel gamma-2 subunit (Mus musculus) + Glutamate receptor 2 (Rattus norvegicus) (O88602 whole entry, looked up): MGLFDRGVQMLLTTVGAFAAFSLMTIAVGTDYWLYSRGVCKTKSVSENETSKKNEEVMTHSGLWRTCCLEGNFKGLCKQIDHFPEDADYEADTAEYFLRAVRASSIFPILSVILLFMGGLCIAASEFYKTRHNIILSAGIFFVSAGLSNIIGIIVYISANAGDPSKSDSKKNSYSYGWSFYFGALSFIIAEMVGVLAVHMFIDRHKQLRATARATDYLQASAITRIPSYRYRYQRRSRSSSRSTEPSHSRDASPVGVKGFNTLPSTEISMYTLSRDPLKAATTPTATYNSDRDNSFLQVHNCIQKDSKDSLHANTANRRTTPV
Chain of Voltage-dependent calcium channel gamma-2 subunit (Mus musculus) + Glutamate receptor 2 (Rattus norvegicus) (P19491 whole entry, looked up): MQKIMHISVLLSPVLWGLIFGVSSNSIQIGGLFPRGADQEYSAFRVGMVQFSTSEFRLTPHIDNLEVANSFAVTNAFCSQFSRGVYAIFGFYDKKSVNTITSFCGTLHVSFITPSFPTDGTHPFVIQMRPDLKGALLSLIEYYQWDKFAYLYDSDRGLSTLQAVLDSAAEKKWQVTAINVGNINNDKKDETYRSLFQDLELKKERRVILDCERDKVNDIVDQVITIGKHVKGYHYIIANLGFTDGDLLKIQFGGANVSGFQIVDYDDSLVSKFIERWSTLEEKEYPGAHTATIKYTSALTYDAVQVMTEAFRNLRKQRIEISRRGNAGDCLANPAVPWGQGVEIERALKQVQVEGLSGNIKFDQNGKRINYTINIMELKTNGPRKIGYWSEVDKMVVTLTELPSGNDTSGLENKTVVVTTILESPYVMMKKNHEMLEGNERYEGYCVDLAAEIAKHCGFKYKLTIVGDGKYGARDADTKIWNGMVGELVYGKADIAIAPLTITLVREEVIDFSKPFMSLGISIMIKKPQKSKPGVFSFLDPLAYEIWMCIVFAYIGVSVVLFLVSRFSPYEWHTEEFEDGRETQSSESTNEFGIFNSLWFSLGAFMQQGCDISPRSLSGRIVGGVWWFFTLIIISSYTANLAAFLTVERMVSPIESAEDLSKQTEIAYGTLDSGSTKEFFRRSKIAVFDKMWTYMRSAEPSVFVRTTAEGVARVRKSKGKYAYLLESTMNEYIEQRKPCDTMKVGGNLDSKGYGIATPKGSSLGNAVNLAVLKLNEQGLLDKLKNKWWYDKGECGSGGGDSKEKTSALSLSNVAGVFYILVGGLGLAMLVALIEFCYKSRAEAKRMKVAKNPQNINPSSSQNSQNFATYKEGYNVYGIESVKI
`O=S(=O)(/C=C/c1ccccc1)NCC#CCN1CCc2ccccc2C1`: the compound max-min signal was found to be 0.144; the glutamate response, % of max is 41.7% (active); the glutamate slope, % of max was 55.5%.

As to `COc1ccc(N(Cc2cccc(C)c2)S(=O)(=O)c2ccc3nnc(C)n3c2)cc1`, the compound max-min signal was determined as 0.0921; the glutamate response, % of max was 39% (inactive); the glutamate slope, % of max was determined as 70.3%.

Regarding `CN1CCN(c2ccc(-c3cccc(NC(=O)COc4ccc(F)cc4F)c3)nn2)CC1`, the compound max-min signal amounted to 0.0723; the glutamate response, % of max is 38.5% (inactive); the glutamate slope, % of max was found to be 60.1%.

On to `Cc1ccccc1CN1C(=O)C2(c3ccccc31)N(c1ccc(F)c(F)c1)C(=O)CS2(=O)=O` (stereo not drawn), for which the compound max-min signal was 0.109; the glutamate response, % of max was 63.6% (inactive); the glutamate slope, % of max came out at 74.8%.

With `COc1ccc([N+](=O)[O-])cc1NC(=O)c1ccno1`, the compound max-min signal turned out to be 0.13; the glutamate response, % of max was 15.2% (inactive); the glutamate slope, % of max amounted to 32.1%.

Turning to `CS(=O)(=O)N1CCCCC1C(=O)Nc1nc(-c2ccccn2)cs1` (stereo not drawn), the compound max-min signal was found to be 0.116; the glutamate response, % of max is 43% (inactive); the glutamate slope, % of max is 58.9%.

Take `CCCCc1ccc(-n2c(C)cn3c4c(=O)n(CC(=O)OC)c(=O)n(C)c4nc23)cc1`: the compound max-min signal turned out to be 0.103; the glutamate response, % of max was 55.1% (inactive); the glutamate slope, % of max came to 73.4%.

On to `O=C(Nc1sc2ccccc2c(=O)c1-c1ccc2c(c1)OCO2)c1ccco1`, for which the compound max-min signal came out at 0.14; the glutamate response, % of max is 24.9% (inactive); the glutamate slope, % of max stood at 55.4%.

Take `O=C(CSc1cc(N2CCN(c3ccccc3F)CC2)ncn1)c1cccs1`: the compound max-min signal stood at 0.0768; the glutamate response, % of max is 53.6% (inactive); the glutamate slope, % of max turned out to be 73.7%.

Turning to `O=C(CSCc1ccccc1)Nc1ccccc1F`, the compound max-min signal is 0.0999; the glutamate response, % of max was 23.2% (inactive); the glutamate slope, % of max was determined as 36.5%.

With `Cc1c(-c2ccccc2)c(=O)oc2c3c(ccc12)OCN(Cc1cccnc1)C3`, the compound max-min signal came out at 0.117; the glutamate response, % of max was 15.5% (inactive); the glutamate slope, % of max was 35%.

Take `COc1ccc(S(=O)(=O)NCC(c2ccsc2)N2CCCCCC2)cc1F` (stereo not drawn): the compound max-min signal worked out at 0.168; the glutamate response, % of max was 17.6% (active); the glutamate slope, % of max turned out to be 30.2%.

For `CC(=O)c1ccc(NC(=O)CSc2ccc(NC(=O)c3ccco3)nn2)cc1`, the compound max-min signal came out at 0.0373; the glutamate response, % of max is 24.5% (active); the glutamate slope, % of max amounted to 47%.

Regarding `Cc1cc(C)n(CCNC(=O)c2nc(-c3cnccn3)no2)n1`, the compound max-min signal is 0.147; the glutamate response, % of max was 48.6% (inactive); the glutamate slope, % of max came out at 86.3%.

In the case of `COCCNC(=O)C(=O)Nc1cc(N2CCCS2(=O)=O)ccc1OC`, the compound max-min signal was determined as 0.105; the glutamate response, % of max was 22.8% (inactive); the glutamate slope, % of max turned out to be 46.1%.

`COC(=O)c1ccsc1NC(=O)CC1Sc2ccccc2NC1=O` (stereo not drawn): the compound max-min signal was 0.0707; the glutamate response, % of max is 30.1% (inactive); the glutamate slope, % of max was 49.8%.

`COc1cc2cc(CNc3ccc(C)cc3)c(=O)n(CC(=O)Nc3ccccc3F)c2cc1OC`: the compound max-min signal was 0.116; the glutamate response, % of max was 25.6% (inactive); the glutamate slope, % of max was found to be 49.4%.

Regarding `Cc1ccc(-n2ncc3c(=O)n(CC(=O)N4CCOCC4)cnc32)cc1C`, the compound max-min signal turned out to be 0.0678; the glutamate response, % of max is 29.7% (inactive); the glutamate slope, % of max stood at 52.9%.

On to `COc1ccc(C(=O)N2CCc3cc(S(=O)(=O)NC4CCCC4)ccc32)cc1`, for which the compound max-min signal stood at 0.109; the glutamate response, % of max was 49% (inactive); the glutamate slope, % of max is 67.4%.

Turning to `Cc1ccc(-n2ncc3c(=O)n(CC(=O)N4CCc5ccccc54)cnc32)cc1C`, the compound max-min signal is 0.12; the glutamate response, % of max is 54.7% (inactive); the glutamate slope, % of max amounted to 80.7%.

Consider `Cc1cccc(Cn2c(=O)c3c(nc4n(-c5ccccc5O)c(C)c(C)n34)n(C)c2=O)c1`, for which the compound max-min signal amounted to 0.11; the glutamate response, % of max is 3.33% (active); the glutamate slope, % of max was 16.2%.

As for `COc1ccc(-n2nc3c(c2NC(=O)C(=O)N2CCCCC2)CSC3)cc1`, the compound max-min signal was determined as 0.0721; the glutamate response, % of max was 33.6% (active); the glutamate slope, % of max is 59.2%.

As for `O=C(NC1CCc2ccccc21)c1nnn(-c2ccc(F)cc2)c1-c1ccncc1` (stereo not drawn), the compound max-min signal turned out to be 0.0259; the glutamate response, % of max was 18.1% (inactive); the glutamate slope, % of max is 25.4%.

As to `CCOCCn1c(=NC(=O)c2cc(C)no2)sc2cc(OC)c(OC)cc21`, the compound max-min signal was 0.187; the glutamate response, % of max was 27.5% (active); the glutamate slope, % of max was 50.7%.

As for `CCOc1ccc(-c2ccc(=O)n(CCCC(=O)Nc3cc(Cl)ccc3OC)n2)cc1`, the compound max-min signal worked out at 0.0223; the glutamate response, % of max is 14.7% (inactive); the glutamate slope, % of max is 28.2%.

As for `COc1ccc(-n2nnnc2SC(C)C(=O)Nc2ccccc2Cl)cc1` (stereo not drawn), the compound max-min signal came to 0.0851; the glutamate response, % of max was 29.7% (inactive); the glutamate slope, % of max amounted to 55.7%.

Take `COc1ccc(C(CNC(=O)c2cc(C)cc(C)c2)N2CCOCC2)cc1` (stereo not drawn): the compound max-min signal was determined as 0.0728; the glutamate response, % of max was 37.2% (inactive); the glutamate slope, % of max turned out to be 50.1%.

`CN1CCc2c(sc(NC(=O)c3ccc(Br)cc3)c2-c2nc3ccccc3s2)C1`: the compound max-min signal is 0.139; the glutamate response, % of max was 53.9% (inactive); the glutamate slope, % of max came to 74%.

With `O=C(Cc1csc(NC(=O)c2ccc(=O)[nH]c2)n1)NCCC1=CCCCC1`, the compound max-min signal came to 0.0625; the glutamate response, % of max was 14.3% (inactive); the glutamate slope, % of max was determined as 44.1%.

Regarding `CN(C)C(=O)N1CCN(S(=O)(=O)c2ccc(F)cc2)CC1`, the compound max-min signal was 0.11; the glutamate response, % of max is 30.6% (inactive); the glutamate slope, % of max was found to be 58.2%.

For `O=C(CSc1ccc(NC(=O)c2ccco2)nn1)Nc1ccc(OC(F)(F)F)cc1`, the compound max-min signal was determined as 0.106; the glutamate response, % of max was 19.5% (inactive); the glutamate slope, % of max turned out to be 37.1%.

For the compound `CC1CC(=O)Nc2c1c(NC(=O)c1ccc3c(c1)OCO3)nn2C` (stereo not drawn), the compound max-min signal came to 0.11; the glutamate response, % of max is 23.6% (active); the glutamate slope, % of max amounted to 38.4%.

For `COc1ccc(Cl)cc1NC(=O)Nc1cc(N2CCCS2(=O)=O)ccc1C`, the compound max-min signal is 0.0964; the glutamate response, % of max was 36.6% (inactive); the glutamate slope, % of max came to 48.9%.

`O=C(Nc1c2c(nn1-c1ccc(F)cc1)CSC2)C(=O)N1CCCCCC1`: the compound max-min signal came out at 0.071; the glutamate response, % of max is 32% (active); the glutamate slope, % of max was found to be 43.4%.

In the case of `COc1cccc(-c2noc(C3CCN(S(=O)(=O)c4ccc(C)cc4)CC3)n2)c1OC`, the compound max-min signal was 0.0999; the glutamate response, % of max was 28.5% (inactive); the glutamate slope, % of max is 52.6%.

In the case of `O=C(Nc1cccc(N2CCCS2(=O)=O)c1)c1cccc(F)c1`, the compound max-min signal amounted to 0.0432; the glutamate response, % of max is 21.4% (inactive); the glutamate slope, % of max turned out to be 45.7%.

The values above are taken from PubChem BioAssay AID1259245 (Vanderbilt High Throughput Screening Facility, 2017).
